Hit rate of the full screen: of about 5,500 compounds, about 2,000 (36%) were called active. Roughly 18% stayed inconclusive and do not appear here. Rule as the data show it: active = normalized growth mostly below about 0.91 (no sharp cut-off); inconclusive = no clear call, values can overlap the other calls; inactive = mostly above about 0.92. Some of the results follow.
Test: chemical genetic growth profiling, strain panel (AID 1159580);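 also: tested at 20 µM; growth read once vehicle control cultures reached saturation at 30 °C; 1 = growth at the plate median or of vehicle wells; lower values mean less growth of the strain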
Settings: S. cerevisiae deletion strains, growth OD

Measured: normalized growth

CC(=O)O[C@]1(C(C)=O)CCC2C3C=C(Cl)C4=CC(=O)CC[C@]4(C)C3CC[C@@]21C (some centres undefined)
inactive: locus YAL021C, strain ccr4, stronger effect = lower value 1.02 | locus YAL026C, strain drs2, stronger effect = lower value 1.04 | locus YAL030W, strain snc1, stronger effect = lower value 0.978 | locus YBL061C, strain skt5, stronger effect = lower value 0.997 | locus YBR009C, strain hhf1, stronger effect = lower value 0.999 | locus YBR023C, strain chs3, stronger effect = lower value 1.01 | locus YBR171W, strain sec66, stronger effect = lower value 1.01 | locus YBR231C, strain swc5, stronger effect = lower value 1 | locus YBR279W, strain paf1, stronger effect = lower value 1 | locus YCL011C, strain gbp2, stronger effect = lower value 1 | locus YCL016C, strain dcc1, stronger effect = lower value 0.988 | locus YCL069W, strain vba3, stronger effect = lower value 1.01 | locus YCR088W, strain abp1, stronger effect = lower value 1.01 | locus YDL005C, strain med2, stronger effect = lower value 0.991 | locus YDL040C, strain nat1, stronger effect = lower value 1 | locus YDR001C, strain nth1, stronger effect = lower value 1.01 | locus YDR069C, strain doa4, stronger effect = lower value 0.967 | locus YDR137W, strain rgp1, stronger effect = lower value 0.894 | locus YDR159W, strain sac3, stronger effect = lower value 0.925 | locus YDR195W, strain ref2 1.02 | locus YDR297W, strain sur2, stronger effect = lower value 0.957 | locus YDR334W, strain swr1, stronger effect = lower value 1.01 | locus YDR335W, strain msn5, stronger effect = lower value 0.974 | locus YDR392W, strain spt3, stronger effect = lower value 0.832 | locus YEL003W, strain gim4, stronger effect = lower value 1.01 | locus YEL037C, strain rad23, stronger effect = lower value 1.02 | locus YEL061C, strain CIN8 (second series), stronger effect = lower value 1.01 | locus YER015W, strain faa2, stronger effect = lower value 1.01 | locus YER016W, strain bim1, stronger effect = lower value 0.984 | locus YER111C, strain swi4, stronger effect = lower value 1.01 | locus YER155C, strain BEM2 (second series), stronger effect = lower value 0.99 | locus YFR010W, strain ubp6, stronger effect = lower value 1.03 | locus YGL167C, strain pmr1, stronger effect = lower value 0.993 | locus YGL173C, strain kem1, stronger effect = lower value 1.03 | locus YGL227W, strain vid30, stronger effect = lower value 0.998 | locus YGL240W, strain doc1, stronger effect = lower value 0.952 | locus YGL253W, strain hxk2, stronger effect = lower value 0.991 | locus YHR013C, strain ard1, stronger effect = lower value 1.06 | locus YHR027C, strain rpn1, stronger effect = lower value 0.985 | locus YHR030C, strain SLT2, stronger effect = lower value 1.03 | locus YHR079C, strain IRE1, stronger effect = lower value 1.04 | locus YHR142W, strain chs7, stronger effect = lower value 1 | locus YJL092W, strain hpr5, stronger effect = lower value 1.01 | locus YJL095W, strain BCK1 (second series), stronger effect = lower value 0.983 | locus YJL095W, strain BCK1, stronger effect = lower value 0.991 | locus YJL115W, strain asf1, stronger effect = lower value 1.03 | locus YJL129C, strain trk1, stronger effect = lower value 1.01 | locus YJL154C, strain vps35, stronger effect = lower value 1.01 | locus YJL164C, strain tpk1, stronger effect = lower value 1.01 | locus YJL166W, strain qcr8, stronger effect = lower value 0.98 | locus YJL187C, strain SWE1, stronger effect = lower value 0.952 | locus YJR066W, strain TOR1, stronger effect = lower value 0.98 | locus YKL160W, strain elf1, stronger effect = lower value 0.977 | locus YKR026C, strain gcn3, stronger effect = lower value 1.01 | locus YKR091W, strain srl3, stronger effect = lower value 1.01 | locus YLL001W, strain dnm1, stronger effect = lower value 1.02 | locus YLL026W, stronger effect = lower value 1 | locus YLL041C, strain sdh2, stronger effect = lower value 0.993 | locus YLR027C, strain aat2, stronger effect = lower value 0.97 | locus YLR113W, strain HOG1, stronger effect = lower value 0.923 | locus YLR221C, strain rsa3, stronger effect = lower value 0.986 | locus YLR258W, strain gsy2, stronger effect = lower value 0.958 | locus YLR262C, strain YPT6 (second series), stronger effect = lower value 0.947 | locus YLR320W, strain mms22, stronger effect = lower value 0.991 | locus YLR342W, strain FKS1, stronger effect = lower value 0.974 | locus YLR357W, strain rsc2, stronger effect = lower value 1.04 | locus YLR370C, strain arc18, stronger effect = lower value 0.973 | locus YLR384C, strain iki3, stronger effect = lower value 0.981 | locus YML120C, strain ndi1, stronger effect = lower value 0.967 | locus YMR058W, strain fet3, stronger effect = lower value 1.02 | locus YMR125W, strain sto1, stronger effect = lower value 1 | locus YMR129W, stronger effect = lower value 0.967 | locus YMR205C, strain PFK2, stronger effect = lower value 0.943 | locus YMR231W, strain pep5, stronger effect = lower value 1.02 | locus YNL071W, strain lat1, stronger effect = lower value 1.01 | locus YNL183C, strain NPR1, stronger effect = lower value 0.958 | locus YNL209W, strain ssb2, stronger effect = lower value 0.99 | locus YNL248C, strain rpa49, stronger effect = lower value 1.03 | locus YNL322C, strain KRE1 (second series), stronger effect = lower value 1.01 | locus YNR049C, strain mso1, stronger effect = lower value 0.97 | locus YOR001W, strain rrp6, stronger effect = lower value 0.99 | locus YOR070C, strain gyp1, stronger effect = lower value 0.978 | locus YOR080W, strain dia2, stronger effect = lower value 0.996 | locus YOR083W, strain WHI5, stronger effect = lower value 0.997 | locus YOR106W, strain vam3, stronger effect = lower value 1.03 | locus YOR231W, strain MKK1, stronger effect = lower value 0.994 | locus YOR265W, strain rbl2, stronger effect = lower value 0.979 | locus YOR270C, strain vph1, stronger effect = lower value 1.01 | locus YOR290C, strain snf2, stronger effect = lower value 1.01 | locus YPL051W, strain arl3, stronger effect = lower value 1 | locus YPL078C, strain atp4, stronger effect = lower value 0.996 | locus YPL106C, strain sse1, stronger effect = lower value 1.01 | locus YPL240C, strain hsp82, stronger effect = lower value 1 | locus YPL256C, strain CLN2, stronger effect = lower value 1.04

From PubChem BioAssay AID1159580 (chemical genetic matrix, 2015)
